High-throughput results deposited in PubChem BioAssay by Broad Institute.
PfHsp40 yeast = rescue of yeast from PfHsp40 toxicity, primary screen, S. cerevisiae, ATP luminescence | S. cerevisiae expressing PfHsp40, growth rescue | growth rescue, % at 12.5 µM | 340,000 tested, 0.68% active | AID 504582, 2011; in the data active = growth rescue above about 28%, passing the limit was not always enough;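 note: yeast W303a lacking pdr1 and pdr3 grown in galactose medium; growth measured after three days at 30 °C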
PrP 5UTR inh = inhibition of PrP 5' UTR reporter expression | cell-based PrP 5' UTR mRNA reporter, plate reader | 340,000 tested, 0.35% active | inhibition, % (test concentration not listed) | AID 488862, 2010; in the data active = inhibition above about 52%; note: 0 = median of the neutral control wells
FadD28 binding = inhibitors of FadD28 bisubstrate probe binding, primary screen, biochemical, fluorescence polarization, single point | Mycobacterium tuberculosis FadD28 fatty-acid-AMP ligase | inhibition, % at 12.5 µM | 360,000 tested, 0.22% active | AID 588549, 2011; in the data active = inhibition above about 8.5%, passing the limit was not always enough
BioA inh = M. tuberculosis BioA enzyme inhibitors, primary screen, biochemical, plate reader, single point, HTS; 7,8-diaminopelargonic acid synthase BioA (Mycobacterium tuberculosis); purified M. tuberculosis BioA enzyme; inhibition, % at 9.99 µM; 360,000 tested, 0.096% active; AID 602481, 2012; in the data active = inhibition above about 40%
TcdB inh = TcdB glycohydrolase inhibitors, primary screen, biochemical, single point, plate reader. Toxin B (Clostridioides difficile), P18177. TcdB glycohydrolase enzymatic assay. inhibition, % at 9.99 µM. 350,000 tested, 0.24% active. AID 652162, 2013; in the data active = inhibition above about 10%
Target sequence (P18177 whole entry, looked up): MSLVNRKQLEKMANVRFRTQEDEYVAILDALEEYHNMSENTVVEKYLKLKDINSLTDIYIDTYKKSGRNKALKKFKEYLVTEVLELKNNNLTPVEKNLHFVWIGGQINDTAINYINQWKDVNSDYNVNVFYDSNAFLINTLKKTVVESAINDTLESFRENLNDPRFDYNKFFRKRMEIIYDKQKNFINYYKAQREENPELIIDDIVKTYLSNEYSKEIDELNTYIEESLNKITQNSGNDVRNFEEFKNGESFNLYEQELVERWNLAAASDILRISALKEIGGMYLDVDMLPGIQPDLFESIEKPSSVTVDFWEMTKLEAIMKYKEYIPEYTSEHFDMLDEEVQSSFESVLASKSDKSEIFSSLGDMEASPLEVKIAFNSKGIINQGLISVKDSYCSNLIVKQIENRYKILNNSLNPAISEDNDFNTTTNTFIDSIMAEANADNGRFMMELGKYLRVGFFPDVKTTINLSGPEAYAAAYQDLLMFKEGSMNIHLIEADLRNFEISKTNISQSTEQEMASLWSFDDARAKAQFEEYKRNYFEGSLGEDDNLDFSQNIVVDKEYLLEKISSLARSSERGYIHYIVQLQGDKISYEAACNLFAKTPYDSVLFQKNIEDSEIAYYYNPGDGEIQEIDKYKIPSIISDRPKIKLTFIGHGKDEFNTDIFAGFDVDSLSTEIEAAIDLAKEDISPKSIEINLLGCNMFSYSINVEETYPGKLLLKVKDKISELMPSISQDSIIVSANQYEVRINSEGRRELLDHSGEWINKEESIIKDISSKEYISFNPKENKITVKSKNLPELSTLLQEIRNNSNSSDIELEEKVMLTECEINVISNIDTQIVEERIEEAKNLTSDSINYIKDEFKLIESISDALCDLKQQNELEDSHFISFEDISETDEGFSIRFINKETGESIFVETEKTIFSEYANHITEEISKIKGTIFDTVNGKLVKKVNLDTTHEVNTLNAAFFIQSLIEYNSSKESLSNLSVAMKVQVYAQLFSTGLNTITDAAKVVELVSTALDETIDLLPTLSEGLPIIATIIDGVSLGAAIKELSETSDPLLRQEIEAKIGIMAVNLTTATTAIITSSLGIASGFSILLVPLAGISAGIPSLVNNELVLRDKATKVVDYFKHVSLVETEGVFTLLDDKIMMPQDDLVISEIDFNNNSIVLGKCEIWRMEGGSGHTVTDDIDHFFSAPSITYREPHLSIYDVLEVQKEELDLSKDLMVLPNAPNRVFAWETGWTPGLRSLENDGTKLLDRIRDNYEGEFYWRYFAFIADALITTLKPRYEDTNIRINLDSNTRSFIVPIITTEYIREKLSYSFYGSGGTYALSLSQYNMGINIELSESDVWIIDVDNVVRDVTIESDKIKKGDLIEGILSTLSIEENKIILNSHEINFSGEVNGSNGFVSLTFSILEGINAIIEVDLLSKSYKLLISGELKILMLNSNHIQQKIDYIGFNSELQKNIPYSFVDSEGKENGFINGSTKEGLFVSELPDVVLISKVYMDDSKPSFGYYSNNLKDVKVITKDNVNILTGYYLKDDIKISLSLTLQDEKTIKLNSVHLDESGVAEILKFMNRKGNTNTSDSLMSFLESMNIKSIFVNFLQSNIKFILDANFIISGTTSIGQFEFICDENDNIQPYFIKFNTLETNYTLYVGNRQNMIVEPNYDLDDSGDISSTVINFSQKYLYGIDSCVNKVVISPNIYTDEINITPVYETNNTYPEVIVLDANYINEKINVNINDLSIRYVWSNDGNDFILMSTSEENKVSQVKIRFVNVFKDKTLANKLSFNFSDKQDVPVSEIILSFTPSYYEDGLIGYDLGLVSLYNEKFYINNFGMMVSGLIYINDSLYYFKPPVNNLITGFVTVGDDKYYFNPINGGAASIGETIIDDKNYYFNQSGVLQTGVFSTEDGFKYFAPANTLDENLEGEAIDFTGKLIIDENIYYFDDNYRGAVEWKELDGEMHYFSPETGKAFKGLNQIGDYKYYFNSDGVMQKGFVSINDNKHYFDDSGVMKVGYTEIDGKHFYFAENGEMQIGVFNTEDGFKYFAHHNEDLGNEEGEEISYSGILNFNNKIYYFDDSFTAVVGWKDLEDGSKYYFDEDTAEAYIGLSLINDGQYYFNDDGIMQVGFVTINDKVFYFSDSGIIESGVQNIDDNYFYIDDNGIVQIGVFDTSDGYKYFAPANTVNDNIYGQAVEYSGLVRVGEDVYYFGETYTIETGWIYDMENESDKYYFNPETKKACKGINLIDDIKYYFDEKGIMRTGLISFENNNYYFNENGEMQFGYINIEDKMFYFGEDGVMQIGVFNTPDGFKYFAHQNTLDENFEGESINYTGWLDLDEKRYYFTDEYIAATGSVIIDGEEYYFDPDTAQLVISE
* marks the source's active call; other numbers are inactive results; ? = inconclusive; · = not tested or not shown. The list is not random: actives were taken first. Their share in the collection is about 1.1%.

SMILES	PfHsp40 yeast	PrP 5UTR inh	FadD28 binding	BioA inh	TcdB inh
O=C(COc1ccc2ccc(=O)oc2c1)NCCN1CCOCC1	·	·	-1.9	1.8	13.1*
COCCCn1c(C(=O)NCCN2CCOCC2)cc2c(=O)n3ccccc3nc21	44.4*	4.4	-1.0	-1.2	-0.2
CCNC(=O)C[C@@H]1CC[C@@H]2[C@@H](COc3ccc(NC(=O)Nc4ccccc4Cl)cc3C(=O)N2C)O1	·	·	·	0.7	0.7
Cc1ccc(S(=O)(=O)NC(=O)Nc2cc(C)ccc2F)cc1	-0.4	9.2	-2.7	0.1	·
COc1cc(/C=N/n2c(-c3cc(C)[nH]n3)n[nH]c2=S)ccc1O	-0.6	-37.6	-3.3	·	19.3*
C[C@@H]1CCCCO[C@@H](CN(C)C(=O)C2CCCCC2)[C@@H](C)CN([C@H](C)CO)C(=O)c2cc(NS(C)(=O)=O)ccc2O1	·	·	·	0.8	-1.4
N#C[C@H]1[C@@H](c2ccc(C3=CCCC3)cc2)[C@H](CO)N1C(=O)NC1CCCC1	·	·	·	-1.0	0.8
O=C1C(=Cc2ccc(Br)o2)C(=O)c2ccccc21	6.6	-24.3	40.8*	1.1	·
Cc1[nH]n(-c2ccccc2)c(=O)c1C(=O)c1ccccc1	1.2	-13.0	-1.9	-1.0	0.6
COc1ccc(S(=O)(=O)Nc2cccc3c2O[C@@H](CN(C)Cc2ccc(Cl)c(Cl)c2)[C@H](C)CN([C@H](C)CO)C3=O)cc1	·	·	·	0.3	·
COc1ccc(NC(=O)N(C)C[C@H]2Oc3c(NC(=O)CCCCCC(=O)Nc4ccccc4N)cccc3C(=O)N([C@H](C)CO)C[C@H]2C)cc1	·	·	·	·	3.7
CCC(=O)N1C[C@H]2[C@@H](c3ccccc31)[C@H](CO)N2C(=O)CC	·	·	·	1.8	-1.3
Cc1nc(-c2cccnc2)sc1C(=O)Nc1ccc(C(F)(F)F)cc1	1.3	4.2	1.3	12.7	·
COc1cc2ncc(C(=O)c3ccccc3)c(N3CCN(Cc4ccccc4)CC3)c2cc1OC	53.6*	-7.9	-0.5	1.1	1.5
CCSC(=S)c1c(C)[nH]n(-c2ccccc2)c1=O	34.0*	-29.9	0.0	0.6	1.8
CN(C)CCN=Cc1c(O)n(Cc2ccc3c(c2)OCO3)c(=S)[nH]c1=O	82.1*	-10.7	-1.8	-2.2	-0.5
CCCNC(=O)c1onc(CSc2ccc(F)c(F)c2)c1C(=O)NCCC	·	·	·	·	2.5
C[n+]1c(-c2ccccc2)c2cc(N)ccc2c2ccc(N)cc21	128.1*	8.8	13.5*	33.7	2.3
CCCNC(=O)N(C)C[C@@H]1Oc2ncc(-c3ccncc3)cc2C(=O)N([C@@H](C)CO)C[C@H]1C	·	·	·	6.1	1.7
CC[n+]1ccccc1/C=C/c1ccc(N(C)C)cc1	0.7	-15.7	0.3	-1.1	0.4
COc1ccc(NC(=O)Cc2ccc(-c3ccccc3)cc2)cn1	85.9*	5.1	-2.0	·	-0.2
Cc1ccc2ccc[n+](Cc3ccccc3)c2c1	-0.7	-32.8	-3.7	-0.7	10.9*
Cc1ccc(Cn2ncc(Cl)c(Cl)c2=O)cc1	1.0	-12.7	-0.7	-0.1	-1.4
COc1cc(OC)cc(N2C(=O)CC(N3CCC(C(=O)N4CCCCC4)CC3)C2=O)c1 (centres undefined)	67.2*	-3.3	-1.1	-0.6	0.8
CCCCCC(=O)N/N=C(\C)c1ccc(NC(=O)c2ccco2)cc1	58.6*	-50.7	-3.3	6.8	·
SMILES	PfHsp40 yeast	PrP 5UTR inh	FadD28 binding	BioA inh	TcdB inh
OCCOCCn1c(C2CCCN2c2nc(-c3ccc(F)cc3)cs2)nc2cc(Cl)c(Cl)cc21 (centres undefined)	143.4*	-20.6	-3.5	-0.7	0.5
CC1COc2ccccc2N1S(=O)(=O)c1ccc(Cl)cc1 (centres undefined)	32.1*	-6.0	-0.1	·	2.0
O=C(c1cc2ccccc2o1)N1CCN(c2ccccc2Cl)CC1	186.8*	-18.2	1.6	2.1	·
COC(=O)c1[nH]c2ccc(Cl)cc2c1NC(=O)c1ccccc1[N+](=O)[O-]	1.1	-14.1	-3.0	·	·
Cc1cc2nc3s/c(=C/c4ccc(-c5ccccc5C(=O)O)o4)c(=O)n3c2cc1C	3.1	15.1	0.6	2.4	-0.1
C[C@H](CO)N1C[C@H](C)[C@H](CN(C)S(=O)(=O)c2ccc(F)cc2)Oc2ccc(NC(=O)C3CCCCC3)cc2CC1=O	·	·	·	3.8	0.6
COc1ccc(/C=C/C(=O)NC2CC3CCC2C3)cc1 (centres undefined)	-0.9	-27.9	-3.1	-0.6	1.8
O=S(=O)(NC1CCCCCC1)c1ccc(Br)s1	58.6*	5.9	-3.9	-1.9	·
O=C(Nc1cccc(-c2nc3ccccc3s2)c1)c1cccs1	403.4*	-30.1	-9.2	·	·
COc1ccc(/C=N/NC(=O)c2c(C)nc3ccc(Cl)cn23)cc1OC	-1.9	-18.2	-1.9	-1.6	0.7
COc1ccc(CNc2ncnc3c2[nH]c2cc(OC)c(OC)cc23)cc1	-2.5	-27.1	10.4*	-0.7	-1.0
O=C(N/N=C/c1c[nH]c2ccccc12)c1cc(Br)ccc1O	0.7	-12.5	29.3*	9.0	-0.1
COc1ccc2c3c([nH]c2c1)[C@H](CO)N(CC1CCOCC1)CC31CN(C(=O)c2ccc(F)cc2)C1	·	·	·	·	-1.0
COc1cc2c(c(OC)c1O)C(=O)CO2	-0.5	-23.6	-4.3	-1.4	-4.5
Cc1ccc(CNC(=O)C(Cc2ccccc2)NS(=O)(=O)c2ccc(Br)s2)cc1 (centres undefined)	-0.6	-5.8	49.8*	·	0.4
Cc1cc2c(SCC(=O)Nc3cccc(O)c3)ncnc2s1	1.1	-6.5	19.0*	1.4	-1.0
CCOc1ccc(NC(=O)Cn2sc3nc(C)cc(C)c3c2=O)cc1	73.5*	-13.9	?	·	·
C[C@@H]1CN([C@H](C)CO)S(=O)(=O)c2ccc(C#CC(C)(C)O)cc2O[C@H]1CN(C)C(=O)CC1CC1	·	·	·	0.8	0.4
CN(C)CC(=O)N[C@@H]1CC[C@@H](CCn2cc(C3CCCCC3)nn2)O[C@H]1CO	·	·	·	-1.9	-0.7
CCCN1C[C@@H](C)[C@@H](OC)CN(C)C(=O)c2ccc(NC(=O)c3ccccc3)cc2OC[C@@H]1C	·	·	·	0.7	-0.3
O=C(Nc1ccc(Cl)c(Cl)c1)N[C@@H]1CC[C@H](CCn2cc(C3CCCCC3)nn2)O[C@H]1CO	·	·	·	1.7	-0.4
CC(C)C#Cc1ccc([C@H]2[C@H]3CN(C(=O)Nc4ccccc4)CCCCN3[C@H]2CO)cc1	·	·	·	-4.8	-6.9
C[C@@H]1CN([C@@H](C)CO)S(=O)(=O)c2ccc(C#Cc3ccncc3)cc2O[C@H]1CN(C)C(=O)C1CC1	·	·	·	0.6	11.2*
CC(C)NC(=O)N(C)C[C@H]1OCCCC[C@@H](C)Oc2ccc(NC(=O)c3ccncc3)cc2C(=O)N([C@H](C)CO)C[C@H]1C	·	·	·	-3.2	-0.2
